Results taken from PMC4336329 (PLoS ONE, 2015).
The whole screen tested about 310,000 compounds, of which about 14,000 (4.5%) showed an effect of 50% or more. The effect is printed as a negative number. This is one part of a sample in which strong results are shown more often than they occur.

molecular target: human ether-à-go-go-related gene (hERG) potassium channel (human, UniProt Q12809); assay: primary screen, population patch clamp on CHO cells stably expressing hERG; higher = less effect of the substance
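Note: peak tail current of the secondary pulse compared with the same well before compound.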

Chain of human ether-à-go-go-related gene (hERG) potassium channel (Q12809 whole entry, looked up): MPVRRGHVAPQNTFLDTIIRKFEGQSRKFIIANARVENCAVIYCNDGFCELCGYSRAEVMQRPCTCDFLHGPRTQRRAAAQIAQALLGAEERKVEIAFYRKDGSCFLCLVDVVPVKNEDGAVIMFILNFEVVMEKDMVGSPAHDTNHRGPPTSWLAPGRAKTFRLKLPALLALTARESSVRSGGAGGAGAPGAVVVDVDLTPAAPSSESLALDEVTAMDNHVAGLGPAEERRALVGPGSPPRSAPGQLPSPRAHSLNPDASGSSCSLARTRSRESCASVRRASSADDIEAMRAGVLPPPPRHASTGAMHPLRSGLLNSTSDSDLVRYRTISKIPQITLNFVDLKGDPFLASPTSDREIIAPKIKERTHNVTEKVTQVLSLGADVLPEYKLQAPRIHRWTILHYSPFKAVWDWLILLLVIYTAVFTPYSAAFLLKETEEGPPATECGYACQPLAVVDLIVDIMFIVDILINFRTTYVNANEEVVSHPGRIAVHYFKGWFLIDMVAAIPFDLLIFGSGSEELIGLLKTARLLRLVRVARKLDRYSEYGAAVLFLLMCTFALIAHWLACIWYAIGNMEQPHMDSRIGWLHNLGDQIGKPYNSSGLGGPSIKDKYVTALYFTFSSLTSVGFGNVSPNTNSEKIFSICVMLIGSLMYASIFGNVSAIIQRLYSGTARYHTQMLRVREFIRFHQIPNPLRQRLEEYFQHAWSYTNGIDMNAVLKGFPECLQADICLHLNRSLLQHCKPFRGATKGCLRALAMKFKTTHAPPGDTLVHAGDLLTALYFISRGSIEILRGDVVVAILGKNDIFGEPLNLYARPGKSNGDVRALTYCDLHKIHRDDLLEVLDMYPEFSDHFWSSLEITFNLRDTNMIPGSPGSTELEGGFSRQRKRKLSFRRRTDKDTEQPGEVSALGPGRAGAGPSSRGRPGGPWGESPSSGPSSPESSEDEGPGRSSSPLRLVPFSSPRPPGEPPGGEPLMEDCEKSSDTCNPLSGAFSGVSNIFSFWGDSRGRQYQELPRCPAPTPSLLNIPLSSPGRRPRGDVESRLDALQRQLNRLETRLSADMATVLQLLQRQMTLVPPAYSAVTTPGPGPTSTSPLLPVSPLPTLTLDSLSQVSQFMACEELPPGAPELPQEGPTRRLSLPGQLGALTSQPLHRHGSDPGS

SMILES | hERG current change (%, negative = inhibition) at 10uM [%]
COc1ccc(OCCC(=O)OCC(=O)NCCc2ccccc2)cc1 | 6.65
C=CCn1c(SCc2c(C(=O)OC)sc(N)c2C(=O)OC)nnc1-c1ccc(Cl)cc1 | -58.1
CCN1CCN(c2nc(-c3cccnc3)nc3ccccc23)CC1.Cl | -55.4
CC(=O)N1CCN(C(=O)COc2ccc(Br)cc2)CC1 | -17.8
Cc1cccc(C)c1OCC(=O)N/N=C/c1cc2c(cc1[N+](=O)[O-])OCO2 | -4.6
CCOc1cc(CNCc2ccccc2)ccc1OCc1ccc(Cl)cc1.Cl | -33.1
Cc1cccc(Nc2nc(N)nc(CC(=O)CSc3ccc(Cl)cc3)n2)c1 | 4.27
N=c1c(C(=O)NCc2ccco2)cc2c(=O)n3ccccc3nc2n1CCc1ccccc1 | -76.7
C=C1CCN(c2ccc(C(=O)NCCC)cc2[N+](=O)[O-])CC1 | -48.3
c1ccc(-c2nnc(SCc3nc4ccccc4[nH]3)n2Cc2ccco2)nc1 | -8.18
CSCCC(NC(=O)c1ccc(Cl)cc1Cl)C(=O)OC(C)C(=O)NCc1ccco1 (centres unmarked) | -51.8
CCCN1C2CCCC1CC(NC(=O)c1ccccc1)C2 (centres unmarked) | -18.9
CCOc1ccc(-n2ccnc(SCC(=O)Nc3ccc(OC)cc3OC)c2=O)cc1 | 9.58
O=C(N/N=C/c1cn(CC(=O)N2CCOCC2)c2ccccc12)c1cccnc1 | 16.3
O=C(Nc1cccnc1)c1ccc(C(=O)Nc2cccnc2)cc1 | 29.7
CSCC[C@H](NC(=O)[C@@H]1Cc2ccccc2CN1)C(=O)Nc1ccc2c(c1)OCCO2 | -65.5
Cc1occc1-c1nnc(SCC(=O)NC2CCCC2)n1C | 15.5
CCOc1ccc(OCC)c(S(=O)(=O)NCc2ccccn2)c1 | -1.02
C/C(Cl)=C/Cn1c(SC(C)C)nc2c1c(=O)[nH]c(=O)n2C | -6.63
COc1ccc2nc(C)cc(Nc3ccc(C(=O)O)cc3)c2c1 | 39.5

SMILES | hERG current change (%, negative = inhibition) at 10uM [%]
CCOC(=O)N1CCN(C(=O)C2CCN(c3nnc(-n4cccc4)s3)CC2)CC1 | -57.1
COc1ccc(Cn2c(O)c(C=NCCN3CCOCC3)c(=O)[nH]c2=O)cc1 | -14.4
Cc1cc2nc3n(c2cc1C)CC1CC(C(=O)NCc2cccc(Br)c2)N(C)C31 (centres unmarked) | -72.5
CC(C)(C)c1ccc(C(=O)Nc2ccc(O)c3c(=O)cc(-c4ccccc4Cl)oc23)cc1 | -3.26
Cc1ccc(-c2c[n+](CC(=O)Nc3ccc(C)cc3C)c3n2CCC3)cc1.[Cl-] | -30.8
O=C(N/N=C/c1ccc(O)c(O)c1)NC12CC3CC(CC(C3)C1)C2 | -11.8
CN(C)S(=O)(=O)Nc1cc(Cl)cc(Cl)c1 | -0.782
CCN1CCc2c(sc(NC(=O)c3ccc(S(=O)(=O)N4CC(C)OC(C)C4)cc3)c2C(N)=O)C1 (centres unmarked) | -54.5
COc1ccccc1-c1cc2nc(C)c(CCC(=O)NC(C)CCc3ccco3)c(C)n2n1 (centres unmarked) | -62.5
COC(=O)C1(C)CC1(c1ccccc1)c1ccccc1 (centres unmarked) | -3.98
CCN(Cc1ccccc1)C(=O)CSc1n[nH]c(N)n1 | 33.6
C#CCOc1c(Cl)cc(/C=N/O)cc1OC | 4.04
CCCCn1c(CCCNC(=O)c2ccco2)nc2ccccc21 | -40.5
CCN1CCN(c2ccc(S(=O)(=O)N3CCCCC3)cc2NC(=O)c2cccc(C)c2)CC1 | -37.4
Cc1cc(Cl)c(OCCOCCN2CCCC(C)C2)c(Br)c1.O=C(O)C(=O)O (centres unmarked) | -61.8
O=C(NCC1CCCN1S(=O)(=O)c1cccs1)c1ccc([N+](=O)[O-])cc1 (centres unmarked) | -55.2
C(#Cc1ccccc1)CN1CCN(c2ccccn2)CC1.Cl | -8.88
O=C(NC1CCCCC1)C(c1ccncc1)N(Cc1ccc(F)cc1)C(=O)c1ccccn1 (centres unmarked) | -5.49
CCn1cc(C(=O)Nc2ncccc2O)c(=O)c2cc(F)c(N3CCN(C(=O)c4ccco4)CC3)cc21 | 1.98
CN(CC(=O)Nc1ccc(F)c(F)c1)S(=O)(=O)c1cccc2nsnc12 | -26.1

SMILES | hERG current change (%, negative = inhibition) at 10uM [%]
Clc1ccc(-c2ccc(/C=N/Nc3nncc(-c4ccccc4)n3)o2)cc1 | 20.8
Cc1ccc(-c2nc(CS(=O)CC(=O)N3CCN(c4ncccn4)CC3)c(C)o2)cc1 (centres unmarked) | -54.1
O=C(Nc1ccccc1)c1cc([N+](=O)[O-])ccc1N1CCNCC1 | -37.8
N#Cc1ccsc1NC(=O)C1CCN(C(=O)c2ccc(F)cc2)CC1 | -45.7
N/C(=N\OC(=O)C12CC3CC(CC(C3)C1)C2)c1ccccc1 | -11.1
COc1ccc(Cl)cc1N(CC(=O)Nc1ccc2c(c1)OCO2)S(C)(=O)=O | -24
Nc1ccc(S(=O)(=O)Nc2ccc(C(=O)c3ccccc3)cc2)cc1 | -2.92
COc1ccc(Cl)cc1C(=O)NCC(c1ccco1)N1CCCC1 (centres unmarked) | -44.5
COC(=O)c1cc(-c2c(-c3cc(OC)c(OC)c(OC)c3)noc2C)cc([N+](=O)[O-])c1 | -67.8
NC(=O)N/N=C/c1ccc(-c2cccc(C(F)(F)F)c2)o1 | -4.87
Cc1ccc(CNc2nc(C)c(C(=O)N(C)C)s2)cc1 | 4.98
Cc1ccc(O)c(C(CC(=O)NC(C)C)c2ccccc2)c1 (centres unmarked) | 6.85
CN(CC(=O)Nc1cccc(F)c1)C(=O)C1CCN(C(=O)c2ccc(Cl)cc2)CC1 | -55.5
COCCCn1c(C(=O)Nc2ccc3c(c2)OCO3)cc2c(=O)n3ccccc3nc21 | 8.51
O=C(COc1ccc2ccccc2c1)N1CCCC1 | -13.3
CCOc1ccccc1C(=O)OCC(=O)NCCNC(=O)COC(=O)c1ccccc1OCC | 5.95
CN(CCCNC(=O)c1cc2c(Cl)nc3ccccc3c2s1)Cc1ccccc1 | -44.3
O=C(NCc1ccncc1)C1CCC(=O)N(CCc2ccc(Cl)cc2)C1 (centres unmarked) | -65.5
CN(CCn1ccnc1)Cc1cn(Cc2ccccc2)nc1-c1ccc2c(c1)OCO2 | -23.2
